# Screening results deposited in PubChem BioAssay by National Center for Advancing Translational Sciences (NCATS).
# A selection: hits, their analogues and other compounds. The true share with any hit is near 2.4%.
# POLB inh: qHTS Assay for Inhibitors of DNA Polymerase Beta; P06746; Pol beta primer extension/strand displacement, fluorescence kinetic; Potency, µM (top dose mostly 114 µM), for inactives: at the top dose activity change, negative = inhibition, hits mostly inhibitors; actives 1.3% (n = 340,000); AID 485314, 2010; note: % is set by controls: 0 for no effect and ±100 for the full control effect
#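 Preincubation: enzyme (10 nM) with compound, 15 min, RT. Reaction: substrate added to 50 nM final. Reads: 0 and 10 min. Analysis: normalized, Hill fit.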
# FEN1 inh: qHTS Assay for the Inhibitors of Human Flap endonuclease 1 (FEN1); P39748; Recombinant FEN1 flap cleavage, fluorescence, 15 min; Potency, µM (doses to about 114 µM), for inactives: at the top dose activity change, negative = inhibition, hits mostly inhibitors; actives 0.35% (n = 390,000); AID 588795, 2011; note: % is set by controls: 0 for no effect and ±100 for the full control effect; nearly all actives have a fitted effect of over 65% in size
# Target sequence (P39748 whole entry, looked up): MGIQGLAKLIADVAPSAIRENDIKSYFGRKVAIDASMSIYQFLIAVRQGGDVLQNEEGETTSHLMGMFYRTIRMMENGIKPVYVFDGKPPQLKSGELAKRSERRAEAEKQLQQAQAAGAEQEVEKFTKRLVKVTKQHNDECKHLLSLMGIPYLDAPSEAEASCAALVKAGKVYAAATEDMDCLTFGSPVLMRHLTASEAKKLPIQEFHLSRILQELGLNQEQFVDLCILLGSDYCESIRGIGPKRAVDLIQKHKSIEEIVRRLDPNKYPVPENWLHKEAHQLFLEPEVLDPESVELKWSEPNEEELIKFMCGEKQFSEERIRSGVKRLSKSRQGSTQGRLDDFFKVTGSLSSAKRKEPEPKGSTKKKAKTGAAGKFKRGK
#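 Steps: FEN1 (10 nM) dispensed; compound added by pin tool; 15 min at room temperature; substrate added to 50 nM final; reads at 0 min and 15 min; data normalized and fitted (four-parameter Hill).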
# WRN inhibitor: qHTS for Inhibitors of WRN Helicase; Bifunctional 3'-5' exonuclease/ATP-dependent helicase WRN (Homo sapiens), Q14191; WRN helicase unwinding, fluorescent forked duplex, kinetic; Potency, µM (series often up to 114 µM), without a hit: top-dose activity change, negative = inhibition, usual class: inhibitors; actives 0.46% (n = 360,000); note: % is set by controls: 0 for no effect and ±100 for the full control effect; nearly all actives have a fitted effect of over 55% in size
#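 Screening of the MLSMR collection measured strand separation of a quenched forked DNA duplex (100 nM) by 20 nM WRN with 2 mM ATP, all final. Compounds were preincubated with enzyme 15 min at room temperature.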
# POLK inh: qHTS for Inhibitors of Polymerase Kappa; Potency, µM (highest dose often 107 µM), for the others: at the top dose activity, negative = inhibition, usual class: inhibitors; DNA polymerase kappa (Homo sapiens), Q9UBT6; actives 0.53% (n = 400,000); purified Pol kappa, fluorescent DNA synthesis assay, 10 min; AID 588579, 2011; note: % is set by controls: 0 for no effect and ±100 for the full control effect
#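 10 nM Pol kappa was preincubated with compounds for 15 min at room temperature. Reaction started with 50 nM (final) substrate. Fluorescence read kinetically at 0 and 10 min.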
# Pol eta inh: qHTS for Inhibitors of Polymerase Eta. actives 1.2% (n = 390,000). recombinant Pol eta, fluorescent DNA replication assay. Potency, µM (series often up to 114 µM), inactives show at the top dose activity change, negative = inhibition, most hits filed as inhibitors. DNA polymerase eta (Homo sapiens), Q9Y253; note: % is set by controls: 0 for no effect and ±100 for the full control effect
#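 Fluorescent replication assay: 50 nM final substrate added after a 15 min room-temperature compound preincubation with 10 nM enzyme. Signal taken at 0 min and again at 10 min.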
# POLI inh: qHTS for Inhibitors of Polymerase Iota; actives 1% (n = 390,000); DNA polymerase iota (Homo sapiens), Q9UNA4; AID 588590, 2011; Potency, µM (titrated, usually from 115 µM), without a hit: at the top dose activity, negative = inhibition, actives largely listed as inhibitors; Pol iota fluorescent replication assay, 10 min
#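 Pol iota at 10 nM preincubated 15 min with compounds at room temperature; reaction started with fluorescent substrate, 50 nM final. Fluorescence read kinetically at 0 and 10 min; buffer-only wells as negative control.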
# Starred values were filed as active, the others as inactive; u = inconclusive; x = no result given; [ ] = remark or other dose. Calls come from the whole dose curve; as a rule, active = well fitted curve in the direction sought with a large enough effect; inconclusive = small, poorly fitted or top-dose-only effect, or another doubt; inactive = no such curve, though single readings can be large; an effect the other way counts as inactive or inconclusive. Potency is the fitted concentration of half-maximal effect.
SMILES,POLB inh,FEN1 inh,WRN inhibitor,POLK inh,Pol eta inh,POLI inh
COc1ccc(C=C2CS(=O)(=O)CC(=Cc3ccc(OC)cc3)C2=O)cc1,x,x,-0.7%,x,50.1µM*,x
Oc1ccc(Br)cc1CNc1cccc2cccnc12,-9.7%,u,4.6%,-6.3%,u,29.0%
NC[C@@H](O)c1ccc(O)c(O)c1,x,x,x,11.9µM*,x,x
NC(=O)NC(=O)COC(=O)c1ccc(OC(F)(F)F)cc1,30.6%,21.5%,-3.3%,-6.5%,0.3%,2.8%
Cc1ccc(S(=O)(=O)N2CCN(C(=O)/C=C/c3ccco3)CC2)cc1,20µM*,6.4%,-31.8%,-29.7%,79.4µM*,47.3%
Nc1c(N=Nc2ccc(-c3ccc(N=Nc4cc(S(=O)(=O)O)c5ccccc5c4N)cc3)cc2)cc(S(=O)(=O)O)c2ccccc12,x,x,x,1.12µM*,x,x
CCOc1ccccc1NC(=O)c1cc2c(Cl)nc3ccccc3c2s1,-1.9%,-10.8%,x,-26.3%,-14.0%,21.7%
CCCn1c2ccccc2c2cnn(CC(=O)N3CCC(C(=O)OCC)CC3)c(=O)c21,-23.1%,0.7%,x,-19.4%,-2.0%,1.0%
CC(=O)Oc1cc2c3c(c1)/C(=C1/SC(=S)NC1=O)C(=O)N3C(C)(C)C=C2C,u,u,u,-21.9%,79.4µM*,u
CCCN(CCC)c1ccc(/C=C/c2sc3ccccc3[n+]2CCCCI)cc1,x,u,x,u,x,79.4µM*
Cc1ccc(NC(=O)CCS(=O)(=O)c2ccc(Br)s2)c(Br)c1,-13.5%,-1.4%,x,-1.8%,-10.7%,17.4%
CCOc1ccc2[nH]c(=O)c(CN(Cc3nnnn3Cc3ccco3)C3CCCCC3)cc2c1,20µM*,1.4%,-16.2%,-13.4%,1.4%,6.5%
O=C(O)C1CC=CCC1C(=O)Nc1ccccc1 (centres undefined),31.6µM*,-3.2%,-7.5%,-5.7%,u,10.4%
COc1ccccc1CCC(=O)OCC(=O)N1c2ccccc2NC(=O)C1(C)C,x,-17.4%,-9.0%,-7.6%,-10.1%,79.4µM*
CCOC(=O)c1[nH]c2c(c1Cc1ccccc1OC)C(=O)CC(c1ccc(OC)cc1)C2 (centres undefined),1.1%,-7.9%,x,8.8%,-10.8%,17.6%
CCN(CC)c1cc(C)c2cc(NC(=O)c3ccc(OC)c(OC)c3)ccc2n1,12.6µM*,-3.2%,x,u,-19.7%,u
CCOC(=O)c1cc(-c2ccc(N3CCOCC3)cc2)nn1-c1ccccc1,-29.8%,-17.7%,-6.6%,-6.4%,-11.7%,0.2%
CCOc1cc(/C=C2\C(=O)N(c3cccc(C(=O)O)c3)N=C2C(F)(F)F)ccc1OCC(=O)Nc1ccccc1OC,20µM*,x,x,x,x,x
Cn1c(O)c(/C=N/NC(=O)c2cc3ccccc3cc2O)c2ccccc21,u,3.7%,-24.2%,-22.6%,-19.7%,u
COc1ccc(S(=O)(=O)Nc2ccc3oc4c(c3c2)C(=O)CC(C)(C)C4)cc1,-16.7%,5.8%,x,-5.5%,-2.1%,-14.7%
Cc1cccc(OCC(=O)Nc2nnc(-c3ccco3)s2)c1,u,12.1%,-20.0%[57.1 µM],-14.6%,-20.5%,24.4%
O=C(Nc1ccc(Cl)cc1Cl)[C@@H]1CC=C[C@@H]2CCN(C3CCCCC3)C(=O)[C@@H]21,x,14.1%,x,1.8%,x,3.9%
COCc1cc(C)nc(N/N=C/c2ccc(-c3ccc(C(=O)O)c(Cl)c3)o2)c1C#N,22.4µM*,x,x,x,x,x
O=C(Nc1ccc(F)cc1)C(=O)C1C(=O)Nc2ccccc21 (centres undefined),56.4%,-20.4%,-4.4%,7.3%,-19.2%,89.1µM*
COc1ccc(CCNC(=O)c2c(O)nc3c(C)cccn3c2=O)cc1OC,48.6%,-0.9%,x,13.7%,4.0%,-11.9%
SMILES,POLB inh,FEN1 inh,WRN inhibitor,POLK inh,Pol eta inh,POLI inh
Cc1ccc2cccc(OCC(=O)c3cc(C)n(Cc4ccco4)c3C)c2n1,11.2µM*,x,x,x,x,x
COc1ccccc1NC(=O)c1ncn(-c2ccccc2)n1,5.4%,3.2%,x,-7.2%,x,89.1µM*
O=C(N/N=C/C(Br)=C\c1ccccc1)c1n[nH]c2c1CCC2,1.3%,-11.2%,-31.5%,-1.4%,-6.5%,25.1µM*
CCOC(=O)C1CCN(S(=O)(=O)c2cc3c4c(c2)CC(=O)N4CCC3)CC1,-17.9%,-2.4%,x,-4.8%[60.1 µM],-22.2%,18.9%
CCC(=O)N1CCc2cc(S(=O)(=O)NC(Cc3ccccc3)C(=O)NCc3cccc(OC)c3)ccc21 (centres undefined),u,-10.5%,x,-33.7%,-6.7%,u
CC1(C)C(=O)Nc2ccccc2N1C(=O)COC(=O)c1cccnc1,x,18.3%,-2.8%[11.6 µM],-29.9%,u,28.2µM*
O=C(CSc1nnc(SCc2cccc3ccccc23)s1)N/N=C/c1c[nH]c2ccccc12,4.7%,8.6%,-9.6%,1.3%,-18.5%,6.8%
CCc1ccc2oc(-c3cc(NC(=O)COc4ccc(C)cc4)ccc3O)nc2c1,x,11.5%,x,4.2%,x,13.9%
Oc1ccc(NCc2cccs2)cc1,43.2%,7.8%,-27.0%,-12.1%,-18.2%,31.6µM*
Cc1ccc(CNC(=O)c2ccc(CN3CC(=O)N4CCCCC4C3=O)cc2)cc1 (centres undefined),1.1%,3.8%,x,2.1%,9.3%,-14.7%
COc1ccc(NC(=O)COC(=O)c2c3c(nc4ccccc24)CCCC3)cc1,-17.5%,-15.4%,-11.2%,-21.3%,2.2%,0.5%
CC1CCN(C(=O)COC(=O)/C=C/c2ccc([N+](=O)[O-])cc2)CC1,x,2.6%,-3.4%,0.9%,-5.8%,39.3%
COc1cc(-c2cnc3c(NC(C)=O)cc(-c4cccc(C(=O)NCCO)c4)cn23)cc(OC)c1OC,x,x,-3.1%,x,x,x
Cc1ccc(S(=O)(=O)NCC(=O)N(CC(=O)NCC2CCCO2)Cc2ccccc2)cc1 (centres undefined),-0.7%,0.7%,-0.7%,-0.5%,-11.4%,8.8%
COc1cc(/C=C2/SC(=S)N(CCC(=O)Nc3ccc(C(=O)O)cc3)C2=O)cc(OC)c1OC,3.6%,-16.5%,3.6%[11.6 µM],-21.5%,56.2µM*,-9.7%
CSc1ccc(CCNC(=O)c2csc3c2CCCCC3)cc1,10.0%,0.2%,x,-1.3%,1.9%,24.6%
CN1/C(=C\C(=O)COC(=O)Cn2nnc(-c3ccccc3)n2)C(C)(C)c2ccccc21,u,u,50.1µM*,-22.8%,u,u
